# Data as given in article PMC7862700, “An all-to-all approach to the identification of sequence-specific readers for epigenetic DNA modifications on cytosine”.
# Assays:
# Assay in all cases: DAPPL (digital affinity profiling via proximity ligation, sequencing); 10 mM Tris-HCl pH 7.5, 50 mM NaCl, 1 mM DTT, 4% glycerol, room temperature, 30 min; GST-TFs on glutathione beads, 16-mer random dsDNA library, 0.1% formaldehyde crosslink after washing; high values mean tight binding
# ELK1 = target: T1, ELK1 (Homo sapiens, UniProt P19419 1-428); conditions: protein: recombinant; tags: N-terminal GST; dsDNA, one strand shown
# T1 sequence: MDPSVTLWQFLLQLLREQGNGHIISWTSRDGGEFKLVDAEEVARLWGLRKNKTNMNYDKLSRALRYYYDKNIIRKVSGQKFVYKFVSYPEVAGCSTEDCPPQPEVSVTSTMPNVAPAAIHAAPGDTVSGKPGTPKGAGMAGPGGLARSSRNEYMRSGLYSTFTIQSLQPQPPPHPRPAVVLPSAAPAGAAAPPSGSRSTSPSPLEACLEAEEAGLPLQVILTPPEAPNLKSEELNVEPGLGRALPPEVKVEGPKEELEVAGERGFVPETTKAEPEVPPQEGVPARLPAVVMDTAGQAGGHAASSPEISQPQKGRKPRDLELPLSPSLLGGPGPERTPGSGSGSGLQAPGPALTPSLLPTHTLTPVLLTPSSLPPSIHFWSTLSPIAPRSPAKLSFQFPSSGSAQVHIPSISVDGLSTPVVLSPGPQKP
# Outline: (§1)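 Yeast served to express human transcription factors as GST fusions, which were then captured on glutathione beads and labelled with DNA barcodes. Pooled with a tag-only sample, they were incubated with 200 nmole of a 16-mer random double-stranded DNA library for 30 min at room temperature in Tris/NaCl/DTT/glycerol buffer, washed, crosslinked with 0.1% formaldehyde, ligated by proximity, amplified by PCR and sequenced. Dividing each hexamer's read frequency for a factor by its frequency for the tag-only sample gives the binding signal.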
# GABPA = target: T2, GABPA (Homo sapiens, UniProt Q06546 1-454); conditions: protein: recombinant; tags: N-terminal GST; dsDNA, one strand shown
# T2 sequence: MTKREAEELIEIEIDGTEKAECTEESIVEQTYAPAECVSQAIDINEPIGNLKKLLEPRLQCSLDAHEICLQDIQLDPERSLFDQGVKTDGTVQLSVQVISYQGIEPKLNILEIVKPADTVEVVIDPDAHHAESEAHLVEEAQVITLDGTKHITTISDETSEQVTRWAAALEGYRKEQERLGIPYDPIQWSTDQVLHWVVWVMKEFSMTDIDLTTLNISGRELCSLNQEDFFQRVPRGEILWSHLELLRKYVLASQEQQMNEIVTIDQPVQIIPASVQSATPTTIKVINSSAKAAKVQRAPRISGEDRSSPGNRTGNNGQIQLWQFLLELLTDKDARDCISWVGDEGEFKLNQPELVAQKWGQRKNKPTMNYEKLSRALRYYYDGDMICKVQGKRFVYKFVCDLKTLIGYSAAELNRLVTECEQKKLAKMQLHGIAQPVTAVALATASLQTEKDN
# Outline: as §1
# ELF1 = ELF1 (Homo sapiens, UniProt P32519 1-619); conditions: protein: recombinant; tags: N-terminal GST; dsDNA, one strand shown
# Chain of ELF1 (P32519 whole entry): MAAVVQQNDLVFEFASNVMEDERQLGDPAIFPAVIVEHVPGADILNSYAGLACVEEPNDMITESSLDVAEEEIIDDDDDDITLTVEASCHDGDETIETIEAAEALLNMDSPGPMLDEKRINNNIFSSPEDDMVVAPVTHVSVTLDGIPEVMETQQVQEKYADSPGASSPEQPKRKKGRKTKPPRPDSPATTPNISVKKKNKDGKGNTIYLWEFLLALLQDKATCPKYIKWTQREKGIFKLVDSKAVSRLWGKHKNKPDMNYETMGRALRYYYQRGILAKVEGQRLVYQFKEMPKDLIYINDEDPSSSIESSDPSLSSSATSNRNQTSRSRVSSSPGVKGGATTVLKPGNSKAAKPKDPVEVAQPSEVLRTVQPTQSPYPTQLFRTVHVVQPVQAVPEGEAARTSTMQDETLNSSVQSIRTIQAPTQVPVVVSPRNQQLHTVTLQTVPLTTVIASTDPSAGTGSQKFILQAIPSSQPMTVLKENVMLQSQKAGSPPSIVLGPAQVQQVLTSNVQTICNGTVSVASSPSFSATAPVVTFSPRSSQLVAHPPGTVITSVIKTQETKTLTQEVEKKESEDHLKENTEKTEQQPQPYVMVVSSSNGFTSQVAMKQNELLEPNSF
# Outline: as §1
# SPIB = SPIB (Homo sapiens, UniProt Q01892 1-262); conditions: protein: recombinant; tags: N-terminal GST; dsDNA, one strand shown
# Chain of SPIB (Q01892 whole entry): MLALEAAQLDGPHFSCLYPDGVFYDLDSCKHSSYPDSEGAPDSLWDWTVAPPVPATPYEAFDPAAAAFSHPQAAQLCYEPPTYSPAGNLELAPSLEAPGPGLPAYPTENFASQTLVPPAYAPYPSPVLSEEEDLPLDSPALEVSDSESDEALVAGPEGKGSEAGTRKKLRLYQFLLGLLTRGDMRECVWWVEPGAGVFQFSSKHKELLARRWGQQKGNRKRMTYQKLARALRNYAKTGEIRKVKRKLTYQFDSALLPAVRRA
# Outline: as §1
# ELK3 = target: T3, ELK3 (Homo sapiens, UniProt P41970 1-407); conditions: protein: recombinant; tags: N-terminal GST; dsDNA, one strand shown
# T3 sequence: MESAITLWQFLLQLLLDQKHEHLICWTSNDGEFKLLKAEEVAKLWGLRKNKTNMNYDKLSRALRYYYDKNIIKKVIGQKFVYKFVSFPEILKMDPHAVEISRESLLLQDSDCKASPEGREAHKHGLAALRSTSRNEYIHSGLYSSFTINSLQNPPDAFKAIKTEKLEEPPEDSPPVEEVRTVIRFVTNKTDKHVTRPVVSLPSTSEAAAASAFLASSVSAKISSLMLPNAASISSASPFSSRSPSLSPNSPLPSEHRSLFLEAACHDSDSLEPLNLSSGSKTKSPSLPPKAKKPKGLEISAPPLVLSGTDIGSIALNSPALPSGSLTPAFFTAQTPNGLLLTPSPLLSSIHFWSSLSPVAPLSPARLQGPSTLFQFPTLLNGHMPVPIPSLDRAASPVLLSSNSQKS
# Outline: as §1
# FEV = target: T4, FEV (Homo sapiens, UniProt Q99581 1-238); conditions: protein: recombinant; tags: N-terminal GST; dsDNA, one strand shown
# T4 sequence: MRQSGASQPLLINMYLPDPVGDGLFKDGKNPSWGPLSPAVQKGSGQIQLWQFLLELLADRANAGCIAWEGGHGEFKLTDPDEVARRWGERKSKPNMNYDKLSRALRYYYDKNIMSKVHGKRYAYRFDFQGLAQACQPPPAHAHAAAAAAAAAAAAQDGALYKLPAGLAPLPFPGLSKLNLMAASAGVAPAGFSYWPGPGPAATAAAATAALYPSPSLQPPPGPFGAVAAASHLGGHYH
# Outline: as §1
# HSF1 = HSF1 (Homo sapiens, UniProt Q00613 1-529); conditions: protein: recombinant; tags: N-terminal GST; chain copies: 3; dsDNA, one strand shown
# Chain of HSF1 (Q00613 whole entry): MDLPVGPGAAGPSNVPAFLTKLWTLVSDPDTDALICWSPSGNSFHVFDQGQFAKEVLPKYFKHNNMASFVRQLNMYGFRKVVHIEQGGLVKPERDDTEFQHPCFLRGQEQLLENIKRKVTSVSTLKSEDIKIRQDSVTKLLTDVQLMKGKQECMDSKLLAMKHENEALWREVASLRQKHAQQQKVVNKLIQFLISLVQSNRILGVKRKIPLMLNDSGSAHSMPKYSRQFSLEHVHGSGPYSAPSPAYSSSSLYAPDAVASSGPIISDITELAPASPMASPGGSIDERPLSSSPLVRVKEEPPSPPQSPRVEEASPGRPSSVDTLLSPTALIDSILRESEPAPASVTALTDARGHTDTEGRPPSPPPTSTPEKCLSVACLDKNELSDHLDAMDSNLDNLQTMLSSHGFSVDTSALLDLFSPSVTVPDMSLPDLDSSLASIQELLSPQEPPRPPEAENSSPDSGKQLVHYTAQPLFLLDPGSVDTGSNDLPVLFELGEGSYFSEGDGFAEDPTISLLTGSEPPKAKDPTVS
# Outline: as §1
# SPIC = target: T5, SPIC (Homo sapiens, UniProt Q8N5J4 1-248); conditions: protein: recombinant; tags: N-terminal GST; dsDNA, one strand shown
# T5 sequence: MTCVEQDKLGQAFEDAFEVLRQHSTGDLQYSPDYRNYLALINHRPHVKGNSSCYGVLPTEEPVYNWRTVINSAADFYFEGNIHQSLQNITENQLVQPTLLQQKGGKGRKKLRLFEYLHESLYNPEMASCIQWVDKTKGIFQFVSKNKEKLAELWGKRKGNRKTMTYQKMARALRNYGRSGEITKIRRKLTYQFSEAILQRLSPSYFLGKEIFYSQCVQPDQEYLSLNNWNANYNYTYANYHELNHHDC
# Outline: as §1
# ELK4 = target: T6, ELK4 (Homo sapiens, UniProt P28324-2 1-405); conditions: protein: recombinant; tags: N-terminal GST; dsDNA, one strand shown
# T6 sequence: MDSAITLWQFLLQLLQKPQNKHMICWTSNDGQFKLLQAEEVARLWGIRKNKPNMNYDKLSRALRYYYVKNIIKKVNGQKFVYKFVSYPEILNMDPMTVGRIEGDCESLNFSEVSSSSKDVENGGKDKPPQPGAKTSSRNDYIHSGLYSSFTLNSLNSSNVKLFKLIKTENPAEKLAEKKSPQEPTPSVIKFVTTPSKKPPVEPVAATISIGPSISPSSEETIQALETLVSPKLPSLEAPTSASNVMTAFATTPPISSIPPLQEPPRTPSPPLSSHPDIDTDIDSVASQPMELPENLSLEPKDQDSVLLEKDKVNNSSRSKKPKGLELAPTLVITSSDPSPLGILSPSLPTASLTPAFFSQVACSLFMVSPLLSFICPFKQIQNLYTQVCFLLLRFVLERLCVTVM
# Outline: as §1
# CRX = CRX (Homo sapiens, UniProt O43186 1-299); conditions: protein: recombinant; tags: N-terminal GST; dsDNA, one strand shown
# Chain of CRX (O43186 whole entry): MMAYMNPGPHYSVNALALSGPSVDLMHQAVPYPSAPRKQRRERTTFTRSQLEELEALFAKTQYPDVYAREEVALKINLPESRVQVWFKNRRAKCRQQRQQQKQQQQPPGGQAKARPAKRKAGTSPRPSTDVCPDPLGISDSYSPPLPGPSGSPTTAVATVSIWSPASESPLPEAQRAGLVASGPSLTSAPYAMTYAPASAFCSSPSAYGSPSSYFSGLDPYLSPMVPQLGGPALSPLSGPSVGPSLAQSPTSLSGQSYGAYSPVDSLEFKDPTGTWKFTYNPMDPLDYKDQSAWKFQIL
# Outline: as §1
# ERF = target: T7, ERF (Homo sapiens, UniProt P50548 1-548); conditions: protein: recombinant; tags: N-terminal GST; dsDNA, one strand shown
# T7 sequence: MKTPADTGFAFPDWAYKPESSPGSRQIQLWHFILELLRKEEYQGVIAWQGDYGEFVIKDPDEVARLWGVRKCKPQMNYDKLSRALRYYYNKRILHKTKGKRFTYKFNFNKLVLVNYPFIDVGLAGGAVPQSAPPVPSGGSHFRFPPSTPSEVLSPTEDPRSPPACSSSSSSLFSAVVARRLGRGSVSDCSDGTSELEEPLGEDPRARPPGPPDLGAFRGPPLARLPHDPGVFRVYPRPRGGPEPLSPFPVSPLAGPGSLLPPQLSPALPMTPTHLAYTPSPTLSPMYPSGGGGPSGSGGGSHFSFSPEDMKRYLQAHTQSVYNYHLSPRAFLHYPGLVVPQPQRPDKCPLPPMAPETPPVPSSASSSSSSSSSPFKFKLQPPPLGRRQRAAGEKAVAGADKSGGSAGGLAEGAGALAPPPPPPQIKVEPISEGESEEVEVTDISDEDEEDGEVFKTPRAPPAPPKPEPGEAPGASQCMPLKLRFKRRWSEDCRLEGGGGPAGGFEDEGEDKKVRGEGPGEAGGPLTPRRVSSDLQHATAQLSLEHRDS
# Outline: as §1
# ETV3L = target: T8, ETV3L (Homo sapiens, UniProt Q6ZN32 1-361); conditions: protein: recombinant; tags: N-terminal GST; dsDNA, one strand shown
# T8 sequence: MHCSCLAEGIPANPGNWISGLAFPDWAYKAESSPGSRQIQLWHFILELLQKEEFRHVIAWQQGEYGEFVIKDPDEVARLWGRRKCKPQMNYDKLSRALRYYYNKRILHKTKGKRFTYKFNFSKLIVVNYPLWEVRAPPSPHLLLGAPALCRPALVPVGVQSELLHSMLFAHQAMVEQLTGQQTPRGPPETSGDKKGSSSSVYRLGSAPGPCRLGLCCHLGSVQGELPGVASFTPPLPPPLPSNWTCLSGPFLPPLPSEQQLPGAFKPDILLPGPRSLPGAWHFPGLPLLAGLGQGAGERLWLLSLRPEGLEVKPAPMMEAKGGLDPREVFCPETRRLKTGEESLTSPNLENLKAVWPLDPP
# Outline: as §1
# ETS2 = target: T9, ETS2 (Homo sapiens, UniProt P15036 1-469); conditions: protein: recombinant; tags: N-terminal GST; dsDNA, one strand shown
# T9 sequence: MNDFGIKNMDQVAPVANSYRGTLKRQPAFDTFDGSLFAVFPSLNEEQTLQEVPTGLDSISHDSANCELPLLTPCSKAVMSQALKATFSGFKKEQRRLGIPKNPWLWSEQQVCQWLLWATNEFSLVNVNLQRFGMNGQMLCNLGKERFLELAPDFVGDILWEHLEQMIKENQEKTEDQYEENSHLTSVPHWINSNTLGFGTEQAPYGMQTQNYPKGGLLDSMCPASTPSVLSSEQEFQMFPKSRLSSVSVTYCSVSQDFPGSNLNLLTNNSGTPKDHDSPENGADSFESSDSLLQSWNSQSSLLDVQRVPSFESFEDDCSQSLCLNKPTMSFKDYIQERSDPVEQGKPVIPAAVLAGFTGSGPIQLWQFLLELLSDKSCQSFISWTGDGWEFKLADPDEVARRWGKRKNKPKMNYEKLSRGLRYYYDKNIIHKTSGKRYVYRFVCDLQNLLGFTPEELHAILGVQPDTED
# Outline: as §1
# SPDEF = target: T10, SPDEF (Homo sapiens, UniProt O95238 1-335); conditions: protein: recombinant; tags: N-terminal GST; dsDNA, one strand shown
# T10 sequence: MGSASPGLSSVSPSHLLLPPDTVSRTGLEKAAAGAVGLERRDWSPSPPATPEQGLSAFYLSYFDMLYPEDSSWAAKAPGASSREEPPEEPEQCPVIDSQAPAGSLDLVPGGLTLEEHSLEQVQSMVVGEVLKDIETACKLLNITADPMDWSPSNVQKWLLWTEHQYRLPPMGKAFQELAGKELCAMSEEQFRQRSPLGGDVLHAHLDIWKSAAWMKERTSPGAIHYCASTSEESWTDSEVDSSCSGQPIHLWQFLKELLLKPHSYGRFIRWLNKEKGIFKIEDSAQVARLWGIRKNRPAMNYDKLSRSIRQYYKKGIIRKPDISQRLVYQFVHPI
# Outline: as §1
# ETV7 = target: T11, ETV7 (Homo sapiens, UniProt Q9Y603 1-341); conditions: protein: recombinant; tags: N-terminal GST; dsDNA, one strand shown
# T11 sequence: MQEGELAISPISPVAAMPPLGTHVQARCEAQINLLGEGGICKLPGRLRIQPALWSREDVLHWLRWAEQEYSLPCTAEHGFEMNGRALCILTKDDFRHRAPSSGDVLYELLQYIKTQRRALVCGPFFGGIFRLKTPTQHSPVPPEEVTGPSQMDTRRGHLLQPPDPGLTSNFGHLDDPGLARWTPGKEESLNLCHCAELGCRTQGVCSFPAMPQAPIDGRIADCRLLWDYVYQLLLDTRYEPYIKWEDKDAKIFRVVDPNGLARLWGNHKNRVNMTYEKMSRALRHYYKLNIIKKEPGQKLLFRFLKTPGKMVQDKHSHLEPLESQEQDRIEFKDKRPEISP
# Outline: as §1
# ETV3 = target: T12, ETV3 (Homo sapiens, UniProt P41162-2 1-143); conditions: protein: recombinant; tags: N-terminal GST; dsDNA, one strand shown
# T12 sequence: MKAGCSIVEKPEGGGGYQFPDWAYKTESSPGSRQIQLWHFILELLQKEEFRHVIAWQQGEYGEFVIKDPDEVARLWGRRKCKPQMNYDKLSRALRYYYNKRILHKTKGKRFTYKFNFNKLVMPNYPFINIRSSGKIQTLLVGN
# Outline: as §1
sequence,measurement,setting,value
TCGCAT,binding signal,ELK1,"1.06 fold enrichment (6-mer frequency, TF over GST control)"
same,binding signal,GABPA,"1.02 fold enrichment (6-mer frequency, TF over GST control)"
same,binding signal,ELF1,"1.04 fold enrichment (6-mer frequency, TF over GST control)"
same,binding signal,SPIB,"1.06 fold enrichment (6-mer frequency, TF over GST control)"
same,binding signal,ELK3,"1.01 fold enrichment (6-mer frequency, TF over GST control)"
same,binding signal,FEV,"1.08 fold enrichment (6-mer frequency, TF over GST control)"
same,binding signal,HSF1,"1.04 fold enrichment (6-mer frequency, TF over GST control)"
same,binding signal,SPIC,"1.02 fold enrichment (6-mer frequency, TF over GST control)"
same,binding signal,ELK4,"1.08 fold enrichment (6-mer frequency, TF over GST control)"
same,binding signal,CRX,"1.15 fold enrichment (6-mer frequency, TF over GST control)"
same,binding signal,ERF,"1.07 fold enrichment (6-mer frequency, TF over GST control)"
same,binding signal,ETV3L,"1.03 fold enrichment (6-mer frequency, TF over GST control)"
same,binding signal,ETS2,"1.04 fold enrichment (6-mer frequency, TF over GST control)"
same,binding signal,SPDEF,"1.03 fold enrichment (6-mer frequency, TF over GST control)"
same,binding signal,ETV7,"1.01 fold enrichment (6-mer frequency, TF over GST control)"
same,binding signal,ETV3,"1.03 fold enrichment (6-mer frequency, TF over GST control)"
